L3MBTL1 block – inhibitors of human L3MBTL1; Potency, µM (top dose mostly 57.1 µM), without a hit: at the highest dose activity, negative = inhibition, usual class: inhibitors; Q9Y468; hit rate 0.66% among 230,000; AlphaScreen L3MBTL1–H3K9me1 peptide binding; AID 485360; also: % is scaled to controls: 0 for no effect and ±100 for the full control effect; nearly all actives have a fitted effect of over 60% in size
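Displacement of a biotinylated histone H3(1-15) peptide monomethylated at Lys9 (75 nM) from L3MBTL1 (50 nM) was measured by AlphaScreen after a 30 min room-temperature compound incubation; cefsulodin titration served as intraplate control.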
BAZ2B inh – blocks human BAZ2B | AlphaScreen BAZ2B-H3K14Ac peptide displacement | Potency, µM (doses to about 114 µM), for inactives: at the highest dose activity change, negative = inhibition, usual class: inhibitors | hit rate 4.4% among 360,000 | AID 504333; also: % is scaled to controls: 0 for no effect and ±100 for the full control effect; nearly all actives have a fitted effect of over 60% in size
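Compounds, titrated to a top concentration of 110 uM, were incubated 30 min at room temperature with preformed BAZ2B/acetyl-K14 H3 peptide complex (50 nM each). Proximity signal was measured by AlphaScreen after 20 min with beads.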
HP1b binding inh – inhibitors of HP1-beta chromodomain binding to methylated histone tails. P83916. AlphaScreen HP1-beta / biotin-H3K9me3 peptide binding. Potency, µM (doses to about 114 µM), without a hit: at the highest dose activity change, negative = inhibition, most hits filed as inhibitors. hit rate 0.56% among 390,000. AID 540317; also: nearly all actives have a fitted effect of over 70% in size
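Compound inhibition of the preformed complex between 50 nM HP1-beta and 50 nM biotinylated H3K9me3 peptide was read by AlphaScreen. Buffer was PBS pH 7.4 with 0.01% Tween-20. Incubations ran 30 min at room temperature, with 10 ug/mL donor/acceptor beads.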
G9a inh – G9a (human) methyltransferase inhibition; G9a H3K9 monomethylation, AlphaScreen, 2 h; Potency, µM (series often up to 102 µM), for the others: at the highest dose activity, negative = inhibition, hits mostly inhibitors; hit rate 8.8% among 350,000; also: % is scaled to controls: 0 for no effect and ±100 for the full control effect; nearly all actives have a fitted effect of over 75% in size
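Quantitative HTS format: methyltransferase activity on a biotin-tagged H3K9 peptide is measured by AlphaScreen, using a rabbit anti-monomethyl-H3K9 antibody with streptavidin donor and anti-IgG acceptor beads. Final levels are 20 nM enzyme, 500 nM peptide, 20 uM SAM; 2 h RT.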
JMJD2A Tudor – blocks the human JMJD2A Tudor domain | hit rate 4.4% among 390,000 | O75164 | AID 504339 | AlphaScreen JMJD2A-Tudor / H3K4me3 peptide binding | Potency, µM (doses to about 114 µM), inactives show at the highest dose activity change, negative = inhibition, most hits filed as inhibitors; also: % is scaled to controls: 0 for no effect and ±100 for the full control effect; nearly all actives have a fitted effect of over 50% in size
Sfp inh – Sfp phosphopantetheinyl transferase inhibition | hit rate 3.5% among 310,000 | Potency, µM, for the others: largest response in the series, negative = inhibition, actives largely listed as inhibitors | Biochemical Sfp PPTase activity, qHTS | AID 1490 | Q9F4F7;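 also: the enzyme is Sfp with the accession as filed and its product quenches rhodamine fluorescence; 0% = enzyme reaction without inhibitor and -100% = no enzyme wells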
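Fluorescence-quenching assay with 15 nM Sfp, 5 uM rhodamine-CoA and 12.5 uM BHQ-2-labelled ybbR peptide in pH 7.6 Hepes/MgCl2 buffer. Enzyme was pre-incubated with compound for 15 min at room temperature. Rate was taken from the 30-min fluorescence change (525/598 nm).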
Starred values were filed as active, the others as inactive; ? = inconclusive; / = no result shown; [ ] = remark or other dose. This is a sample that favours compounds with a hit; in the whole collection about 12% have one here. Calls follow the shape of the dose curve; as a rule, active = well fitted curve in the direction sought with a large enough effect; inconclusive = small, poorly fitted or top-dose-only effect, or another doubt; inactive = no such curve, though single readings can be large; an effect the other way counts as inactive or inconclusive. Potency is read from the fitted curve at half-maximal effect.

SMILES	L3MBTL1 block	BAZ2B inh	HP1b binding inh	G9a inh	JMJD2A Tudor	Sfp inh
CCC1(c2ccccc2)C(=O)NC(=O)N(C(=O)c2ccccc2)C1=O (centres undefined)	/	/	/	-1%[12.7 µM]	/	-7%
c1ccc2c(CN3CCCCCCC3)c[nH]c2c1	-1%	-5%	-9%	?	28µM*	5%
COc1cc(C2NCc3ccccc3-n3cccc32)ccc1O (centres undefined)	-9%	-32%	-3%	-14%[59 µM]	-28%	-1%
COc1ccc(/C=C2\C(=O)NC(=O)N(Cc3ccccc3)C2=O)c(OC)c1OC	36%	-16%	17%	/	-14%	35µM*
O=C1NC(=S)NC(=O)C1=Cc1cccn1-c1ccc(O)cc1	/	-28%	?	7.1µM*	25µM*	18µM*
CN(C)c1ccc(/C=C2/C(=O)NC(=O)N(Cc3ccco3)C2=O)cc1	?	-31%	-7%	?	-35%	-19%
NC[C@@H]1O[C@H](O[C@H]2[C@H](O)[C@@H](O[C@H]3[C@H](O)[C@H](N)C[C@H](N)[C@H]3O[C@@H]3O[C@H](CO)[C@@H](O)[C@H](O)[C@@H]3N)O[C@H]2CO)[C@@H](N)[C@H](O)[C@@H]1O	/	/	/	29%[21.5 µM]	/	17%
COc1cc(C(=O)N/N=C/c2ccc(OC(=O)N3CCOCC3)cc2)cc(OC)c1OC	4%	-1%	7%	?	-18%	-5%
CCN(CC)c1ccc(/C=C2\C(=O)NC(=O)N(CC3CCCO3)C2=O)cc1 (centres undefined)	-6%	?	4%	?	-27%	-29%
ClCC1C(CCl)C2(Cl)C(Cl)=C(Cl)C1(Cl)C2(Cl)Cl (centres undefined)	/	/	/	/	/	-15%
Cc1ccccc1OCCN=Cc1c(O)n(C)c(=O)n(C)c1=O	0%	-23%	19%	14%	-20%	2%
O=Nc1c(O)c2ccccc2c2ccccc12	/	/	?	/	56µM*	/
Clc1ccc(N2CCN(Cc3ccccc3Cl)CC2)cc1	/	?	?	25µM*	4.5µM*	-26%
CCOP(=S)(OCC)OCCSCC	/	/	/	/	/	-10%
COc1ccc(C2=NCC(=S)Nc3ccc(Cl)cc32)cc1OC	/	/	15%	/	-20%	/
O=C(C/C=N\OCc1c(Cl)cccc1Cl)Oc1ccc(Cl)cc1Cl	/	-5%	37%	?	8%	7%
COc1ccc(C2C=C(c3ccccc3)Nc3nc(NC(=O)/C=C/c4ccccc4Cl)nn32)cc1 (centres undefined)	/	-28%	46%	?	-6%	/
CCCCn1c(O)c(C(C)=Nc2ccc(C(=O)O)cc2)c(=O)[nH]c1=O	9%	?	21%	45µM*	?	-3%
CC(=O)NC1N=C(C)N(c2ccccc2)C1=O (centres undefined)	/	-15%	?	3.2µM*	45µM*	40µM*
N#Cc1ccc(CN2CCCC3(CCN(C(=O)Oc4ccccc4)CC3)C2)cc1	/	/	/	-17%[12.7 µM]	/	-10%
CCC(C)N1C(=O)NC(=O)C2(Cc3c(ccc4ccccc34)N(C)C2)C1=O (centres undefined)	-19%	?	-37%	1.8µM*	-24%	-5%
COc1ccc(N2C(=O)/C(=C/c3cccs3)C(=O)NC2=S)cc1	/	-38%	-17%	7.1µM*	35µM*	8.9µM*
COCCNC(=O)Cn1cc(/C=C2\C(=O)NC(=O)N(c3ccccc3F)C2=O)c2ccccc21	/	2%	49%	6%	-6%	0%
Fc1ccccc1CNCCc1ccc2c(c1)OCO2	4%	-34%	-33%	40µM*	71µM*	9%
CCCN1CCCC(c2cccc(O)c2)C1 (centres undefined)	/	/	/	-16%[12.7 µM]	/	/
SMILES	L3MBTL1 block	BAZ2B inh	HP1b binding inh	G9a inh	JMJD2A Tudor	Sfp inh
CC1(C)[C@@H](O)C[C@H]2[C@](C)(O)[C@@H]3CC[C@H]4[C@@H](O)[C@@]3(C[C@@H](O)[C@@]21O)C[C@@]4(C)O	/	/	/	29%[59 µM]	/	22%
COc1ccccc1CC(=O)N1CCN(CCc2ccccc2)CC1	3%	-17%	9%	19%	-19%	8%
Cn1c(O)c(/C=C2\C=c3ccccc3=NC2=O)c(=O)n(C)c1=O	/	2%	45%	40µM*	4%	45µM*
CC(CCC(=O)O)C1CCC2C3CC[C@H]4CC(O)CC[C@@]4(C)C3CC[C@@]12C (some centres undefined)	/	/	/	-39%[2.33 µM]	/	-13%
FC(F)(F)c1ccccc1CNCCc1c[nH]c2ccccc12	/	45µM*	-13%	22%[2.33 µM]	18µM*	-9%
Cc1ccc(N2CCN(CCc3ccccc3)CC2)cc1	-4%	50µM*	-14%	?	?	-1%

Screening results deposited in PubChem BioAssay by National Center for Advancing Translational Sciences (NCATS).
